ATXN2 expr inh: reduces ATXN2 reporter expression in HEK-293 cells | 360,000 compounds, 0.72% hits | HEK-293 ATXN2-luciferase reporter, luminescence, 24 h | Potency, µM (doses to about 57 µM), actives largely listed as inhibitors | AID 1745845; also: nearly all actives have a fitted effect of over 55% in size
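ATXN2-luciferase reporter cells (luciferase flanked by upstream and downstream ATXN2 gene portions) were treated 24 h at 37 °C with compounds at up to 57 uM. SteadyGlo luminescence gave expression; GF-AFC fluorescence gave viability.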
KB-3-1 tox: kills parental KB-3-1 adenocarcinoma cells | KB-3-1 viability, CellTiter-Glo ATP luminescence, 72 h | Potency, µM (highest dose often 46.1 µM), most hits filed as cytotoxic | 400,000 compounds, 1.4% hits | AID 1347075; also: nearly all actives have a fitted effect of over 60% in size
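KB-3-1 cells, DMEM (no phenol red) + 10% FBS; compound by pin transfer, 72 h, 37 °C. Readout: CellTiter-Glo luminescence after 10 min. Data normalized, curve-fitted.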
HepG2 viability: kills HepG2 cells in TGF-b inhibitor counter-screen | HepG2 CAGA-GFP viability, ATP luminescence, 18 h | Potency, µM (titrated, usually from 46.1 µM), most hits filed as cytotoxic | 410,000 compounds, 0.76% hits | AID 588856
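CellTiter-Glo luminescence gave cytotoxicity after 18 hours at 37 degrees C. The cells were HepG2 CAGA-GFP in 1% FBS DMEM, stimulated with 500 pg/mL TGF-beta after compound addition. %Activity was normalised to no-cell wells (complete cell-killing) and DMSO (no toxicity), and curves were fitted and classified.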
KB-V1 MDR tox: KB-V1 MDR subline cytotoxicity; KB-V1 MDR cells viability, CellTiter-Glo, 72 h; Potency, µM (top dose mostly 46.1 µM), actives largely listed as cytotoxic; 400,000 compounds, 3.4% hits; also: nearly all actives have a fitted effect of over 60% in size
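Readout: CellTiter-Glo luminescence, 10 min after addition. Cells: KB-V1 MDR subline, 72 h at 37 degrees C with compound. Analysis: corrected, normalized data fitted to concentration-effect curves.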
S2 tox: cell viability loss in ATXN counter-screen; S2 cells (HEK-293 line with an ATXN2-luciferase reporter) viability, CellTiter-Fluor protease fluorescence, 24 h; Potency, µM (series often up to 56.7 µM), most hits filed as cytotoxic; 400,000 compounds, 0.49% hits; AID 651635; also: nearly all actives have a fitted effect of over 40% in size
TGFb inhibitor: blocks TGF-b signaling; HepG2 CAGA-GFP TGF-b/SMAD3 reporter, GFP fluorescence, 18 h; TGF-beta stimulated, 500 pg/mL final; Potency, µM (titrated, usually from 46.1 µM), most hits filed as inhibitors; 410,000 compounds, 1.2% hits; also: nearly all actives have a fitted effect of over 65% in size
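Cell-based qHTS in HEPG2 carrying a CAGA-GFP Smad reporter; compounds added before 500 pg/mL final TGF-beta, 18 h incubation at 37 degrees C, GFP fluorescence quantified per cell by imaging cytometry.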
Numbers stand for hits; ! = not confirmed by another sample. Compounds with a hit are over-represented: about 5.9% of the library has one in this group of screens. Calls follow the shape of the dose curve; as a rule, active = well fitted curve in the direction sought with a large enough effect; inconclusive = small, poorly fitted or top-dose-only effect, or another doubt; inactive = no such curve, though single readings can be large; an effect the other way counts as inactive or inconclusive.

How did Cc1cccc(N2CCN(C(=O)C3CCCN(C(=O)c4cc5sccc5n4C)C3)CC2)c1C (stereo not given) do in these assays?
ATXN2 expr inh: inconclusive; KB-3-1 tox: inactive; HepG2 viability: inactive; KB-V1 MDR tox: inactive; S2 tox: inactive; TGFb inhibitor: inconclusive

How did O=C(CC(=O)c1ccccc1)CS(=O)(=O)c1ccccc1 do in these assays?
ATXN2 expr inh: inactive; KB-3-1 tox: inactive; HepG2 viability: inactive; KB-V1 MDR tox: 12µM; S2 tox: inconclusive; TGFb inhibitor: inactive

Results for O=[N+]([O-])c1cccnc1N1CCC(c2cc(-c3ccc(Cl)cc3Cl)n[nH]2)CC1 ?
ATXN2 expr inh: inconclusive; KB-3-1 tox: inactive; HepG2 viability: inactive; KB-V1 MDR tox: inactive; S2 tox: inactive; TGFb inhibitor: inactive

Results for CCc1cccc(CC)c1NC(=O)/C(C#N)=C/c1ccccc1C(F)(F)F ?
ATXN2 expr inh: inconclusive; KB-3-1 tox: inconclusive; HepG2 viability: inactive; KB-V1 MDR tox: inconclusive; TGFb inhibitor: 13µM

What do the screens show for `CCS(=O)(=O)N1CC(=O)N(c2ccc(Cl)cc2)C(C)(C(=O)NC2CCCCC2)C1` (stereo not given)?
KB-3-1 tox: inactive; HepG2 viability: inactive; KB-V1 MDR tox: inactive; TGFb inhibitor: inactive

How did Cc1ccc(NC2=CC(=O)C(=O)c3ccccc32)cc1 do in these assays?
ATXN2 expr inh: inactive; KB-3-1 tox: inconclusive; HepG2 viability: 5µM; KB-V1 MDR tox: 16µM; S2 tox: inconclusive; TGFb inhibitor: 2.8µM

What do the screens show for `CCNc1nc(NCc2ccccc2)nc(SCC(N)=O)n1`?
ATXN2 expr inh: inactive; KB-3-1 tox: inactive; HepG2 viability: inactive; KB-V1 MDR tox: inactive; S2 tox: inactive; TGFb inhibitor: inactive

Results for Cc1cc(CNC(=O)c2cnn(-c3ncc4c(n3)-c3ccccc3CC4)c2C2CC2)on1 ?
S2 tox: inactive

What do the screens show for `Cc1cccc(Cn2c(=O)n(CCCC(=O)NCc3ccco3)c(=O)c3ccccc32)c1`?
ATXN2 expr inh: inactive; KB-3-1 tox: 9.2µM; HepG2 viability: inactive; KB-V1 MDR tox: 15µM; S2 tox: inconclusive; TGFb inhibitor: inactive

How did CCS(=O)(=O)N1CCC(C(=O)N2CCc3ccccc3C2)CC1 do in these assays?
ATXN2 expr inh: inactive; KB-3-1 tox: inactive; HepG2 viability: inactive; KB-V1 MDR tox: 13µM; S2 tox: inactive; TGFb inhibitor: inactive

How did CCCOc1ccc(-c2nn(-c3ccccc3)cc2C2NC(=O)NC(C)=C2C(=O)OC(C)C)cc1 (stereo not given) do in these assays?
ATXN2 expr inh: inactive; KB-3-1 tox: inactive; HepG2 viability: inactive; KB-V1 MDR tox: inconclusive; S2 tox: inactive; TGFb inhibitor: inconclusive

How did COc1cc(C2NC(=O)c3ccccc3O2)cc(OC)c1OC (stereo not given) do in these assays?
ATXN2 expr inh: inactive; KB-3-1 tox: inactive; HepG2 viability: inactive; KB-V1 MDR tox: inactive; S2 tox: inactive; TGFb inhibitor: inactive

Results for Cc1ccc(NC(=O)CN(C)C(=O)c2ccc3[nH]c4c(c3c2)CC(C)CC4)cc1 (stereo not given) ?
ATXN2 expr inh: inactive; KB-3-1 tox: inconclusive; HepG2 viability: inactive; KB-V1 MDR tox: 14.6µM; S2 tox: inactive; TGFb inhibitor: inconclusive

Results for OC[C@H]1O[C@@H](n2cnc3c2NC=NC[C@H]3O)C[C@@H]1O ?
S2 tox: inactive

How did Cc1nc([N+](=O)[O-])cn1CC(O)c1ccc2c(c1)OCCO2 (stereo not given) do in these assays?
KB-3-1 tox: inactive; HepG2 viability: inactive; KB-V1 MDR tox: inactive; TGFb inhibitor: inactive

What do the screens show for `Cc1ccc(CNC(=O)c2cccn2-c2nnc(N3CCCCC3)s2)cc1`?
KB-3-1 tox: inactive; HepG2 viability: inactive; KB-V1 MDR tox: inactive; TGFb inhibitor: 7.94µM

What do the screens show for `c1ccc(OCc2nnc3ccc(-c4ccccc4)nn23)cc1`?
KB-3-1 tox: inactive; KB-V1 MDR tox: inactive

How did Cc1c(C(=O)N2CCC(C)CC2)c(S(=O)(=O)Nc2cccc(C(F)(F)F)c2)c(C)n1C do in these assays?
HepG2 viability: inactive; TGFb inhibitor: inactive

What do the screens show for `COc1cccc(-n2c(SCC(=O)Nc3ccc4c(c3)OCO4)nc3c([nH]c4ccccc43)c2=O)c1`?
ATXN2 expr inh: inactive; KB-3-1 tox: inactive; HepG2 viability: inactive; KB-V1 MDR tox: inactive; S2 tox: inconclusive; TGFb inhibitor: inactive

What do the screens show for `CCN(CCCNC(=O)CC(C(=O)N1CCc2ccccc21)n1ccnc1)c1cccc(C)c1` (stereo not given)?
ATXN2 expr inh: inactive; KB-3-1 tox: inactive; HepG2 viability: inactive; KB-V1 MDR tox: 12µM; S2 tox: inactive; TGFb inhibitor: inactive

What do the screens show for `CCc1ccccc1-n1c(C)nc2cc(C(=O)NCCc3ccc(Cl)cc3)ccc21`?
ATXN2 expr inh: inconclusive; KB-3-1 tox: inactive; HepG2 viability: inactive; KB-V1 MDR tox: inactive; TGFb inhibitor: inconclusive

Results for COc1ccc(CN2CCOc3ccc(CN4CCC(Oc5cccnc5)CC4)cc3C2)cc1C ?
S2 tox: inactive

How did COc1ccc(-c2c(C)nc(N)nc2-c2ccc(OC)cc2O)cc1 do in these assays?
ATXN2 expr inh: inactive; KB-3-1 tox: inactive; HepG2 viability: inactive; KB-V1 MDR tox: inactive; S2 tox: inactive; TGFb inhibitor: inactive

How did COc1ccccc1CCC(=O)Nc1ccc2c(c1)c(=O)n(C)n2Cc1ccc(F)cc1 do in these assays?
ATXN2 expr inh: inactive; KB-3-1 tox: 8.2µM; HepG2 viability: inactive; KB-V1 MDR tox: inconclusive; S2 tox: inactive; TGFb inhibitor: inactive

What do the screens show for `CC1(C(=O)NCc2cccs2)Cc2c(-c3cccc(C(F)(F)F)c3)ccnc2O1` (stereo not given)?
ATXN2 expr inh: inactive; KB-3-1 tox: inconclusive; HepG2 viability: inactive; KB-V1 MDR tox: 20.6µM; S2 tox: inactive; TGFb inhibitor: inconclusive

What do the screens show for `CCCCCn1c(=NC(=O)c2ccco2)c(C(=O)OCC)cc2c(=O)n3ccccc3nc21`?
ATXN2 expr inh: inactive; KB-3-1 tox: inactive; HepG2 viability: inactive; KB-V1 MDR tox: 5.2µM!; S2 tox: inactive; TGFb inhibitor: inconclusive

How did COc1cccc(-c2nnc3sc(-c4cccs4)nn23)c1 do in these assays?
ATXN2 expr inh: inactive; KB-3-1 tox: inactive; HepG2 viability: inactive; KB-V1 MDR tox: inactive; S2 tox: inconclusive; TGFb inhibitor: inactive

What do the screens show for `Cc1csc(SCc2nc3scc(-c4ccccc4)c3c(=O)[nH]2)n1`?
ATXN2 expr inh: inactive; KB-3-1 tox: inactive; HepG2 viability: inactive; KB-V1 MDR tox: inconclusive; S2 tox: inactive; TGFb inhibitor: inactive
